Assay results reported in PubChem BioAssay (Tox21).
Inconclusive results are not listed. The source made the active and inactive calls. Unless noted, the call rests on the fitted dose curve. Bridge positions count the residues as written; N and C are the ends. Square brackets hold non-standard residues; d marks the D form. Peptide text beside a SMILES is read from it. * marks the point of attachment. Sta = CC(C)C[C@H](N)[C@@H](O)CC(=O)O; hArg = N=C(N)NCCCC[C@H](N)C(=O)O; Isovaleryl = CC(C)CC(=O)*; Mpa = O=C(O)CCS

How the values were obtained:
[1] = molecular target: Gonadotropin-releasing hormone receptor (Homo sapiens) (UniProt P30968); assay: Human gonadotropin-releasing hormone receptor (GnRHR) small molecule agonists, calcium flux assay in GnRHR-HEK293 cells (AID 1920063); further: nearly all actives have a fitted effect of over 35% in size
In short: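 Intracellular calcium rise is the read-out: engineered human GnRHR HEK293 cells, dye-loaded, are exposed to DMSO-dissolved compounds and fluorescence at Ex/Em 480/540 is tracked for 3 min.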

[2] = molecular target: KiSS-1 receptor (Homo sapiens) (UniProt Q969F8); assay: Human kisspeptin (KISS1R) small molecule agonists, calcium flux assay in KISS1R-HEK293 cells (AID 1920064; active means well fitted activation curve with a large enough effect in the repeat runs)
In short: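 Concentration-response testing used 15 concentrations in triplicate on human KISS1R-expressing HEK293 cells. Calcium-dependent fluorescence (Ex/Em 480/540) was followed kinetically for 3 min after compound transfer.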

[3] = G protein-coupled receptor (GPCR) small molecule agonists, calcium flux assay: HEK293 wild type cell line counter screen (AID 1920065)
In short: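 Fluorescence intensity signals activation. After overnight (18 h) culture and a 1 h calcium dye load at 37 C, compounds are added by pin tool and the plate read at 480/540 nm for 3 min in 1 s steps.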

[4] = p53 small molecule agonists, cell-based qHTS assay with human liver microsomes (AID 1963577);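 further: p53 response element beta-lactamase reporter cells with liver microsomes plus NADPH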
In short: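 With metabolic activation: human liver microsomes (0.5 mg/mL final) plus NADPH (0.5 mg/mL final) added alongside compounds to p53RE-bla cells; 16 h 37 C exposure; beta-lactamase read by LiveBLAzer fluorescence.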

[5] = p53 small molecule agonists, cell-based qHTS assay with rat liver microsomes (AID 1963578)
In short: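 Metabolic activation by rat liver microsomes and NADPH, each 0.5 mg/mL final, added right after compounds to p53RE-bla reporter cells (4,000/well, plated 5 h earlier). 16 h at 37 C, then LiveBLAzer substrate for 2 h at room temperature in the dark; fluorescence read-out.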

[6] = p53 small molecule agonists, cell-based qHTS assay with human liver microsomes: qHTS cell viability counter screen (AID 1963579); further: nearly all actives have a fitted effect of over 45% in size; further: potency means the concentration at half of the fitted maximal effect
In short: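 Metabolic activation used human liver microsomes and NADPH, both 0.5 mg/mL final, over 16 hours at 37 C on p53RE-bla cells (4,000/well). Cytotoxicity measured by CellTiter-Glo luminescence, 30 min at room temperature.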

[7] = p53 small molecule agonists, cell-based qHTS assay with rat liver microsomes: qHTS cell viability counter screen (AID 1963580); further: nearly all actives have a fitted effect of over 45% in size
In short: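 Rat liver microsome (0.5 mg/mL final) and NADPH (0.5 mg/mL final) co-incubation with compounds for 16 h at 37 C on HCT-116 p53RE-bla cells; cytotoxicity taken from intracellular ATP luminescence.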

[8] = p53 small molecule agonists, cell-based qHTS assay: qHTS cell viability counter screen (AID 1963581); further: nearly all actives have a fitted effect of over 45% in size; further: potency means the concentration at half of the fitted maximal effect
In short: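 Luminescence from CellTiter-Glo, reflecting ATP content, serves as the cytotoxicity measure; it is taken after the 2 h reporter substrate step in HCT-116 p53RE-bla cells dosed for 16 h at 37 C.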

[9] = p53 small molecule agonists, cell-based qHTS assay (AID 1963582; active means well fitted activation curve with a large enough effect in the signal ratio in the repeat runs, not every such curve was filed as active; the % refers to the signal ratio)
In short: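 After plating, p53RE-bla cells sat 5 h in the incubator; compounds or DMSO vehicle were pinned in; a 16 h incubation at 37 C followed; FRET substrate was added and, 2 h later at RT, fluorescence was measured.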

[10] = molecular target: 5-hydroxytryptamine receptor 2A (Homo sapiens) (UniProt P28223); assay: 5-hydroxytryptamine receptor 2A (HTR2A) small molecule antagonists, cell-based qHTS assay (AID 1963586); further: nearly all actives have a fitted effect of over 45% in size; further: potency means the concentration at half of the fitted maximal effect
In short: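 CHO cells stably expressing human HTR2A were plated for 18 h at 37 C, then loaded with calcium dye for 1 h. Compounds were preincubated 5 min at room temperature before DOI (4 nM solution) was added. Kinetic fluorescence was read for 3 min.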

[11] = molecular target: 5-hydroxytryptamine receptor 2A (Homo sapiens) (UniProt P28223); assay: 5-hydroxytryptamine receptor 2A (HTR2A) small molecule agonists, cell-based qHTS assay (AID 1963587); further: nearly all actives have a fitted effect of over 30% in size; further: potency means the concentration at half of the fitted maximal effect
In short: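 Kinetic calcium-flux fluorescence (2 min, 1 sec intervals) after compound addition in agonist mode. HTR2A-CHO cells were cultured 18 h, then dye-loaded 1 h at 37 C.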

[12] = molecular target: Muscarinic acetylcholine receptor M1 (Homo sapiens) (UniProt P11229); assay: Cholinergic receptor muscarinic 1 (CHRM1) small molecule agonists, cell-based qHTS assay (AID 1963589); further: nearly all actives have a fitted effect of over 35% in size
In short: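 Fluorescent calcium dye reports M1 activation in stably transfected CHO cells. Compounds, 15 concentrations, added after 1 h dye loading at 37 C; kinetic reading at 1 sec intervals.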

[13] = cAMP Responsive Elements (CRE) small molecule agonists, cell-based qHTS assay (AID 1963590)
In short: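 Compound exposure lasted 3 h at 37 C/5% CO2 in CRE-bla HEK 293T cells grown in assay medium with 10% dialyzed FBS and 25 mM HEPES. Reporter signal came from LiveBLAzer B/G FRET substrate, 2 h, room temperature.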

[14] = cAMP Responsive Elements (CRE) small molecule antagonists, cell-based qHTS assay (AID 1963591; active means well fitted inhibition curve with a large enough effect in the signal ratio in the repeat runs, not every such curve was filed as active; the % refers to the signal ratio; further: potency means the concentration at half of the fitted maximal effect)
In short: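 Stimulation used NKH477 at a final 0.25 uM for 3 h in compound-treated CRE-bla HEK293T cells, seeded 18 h beforehand. Reporter activity was measured with LiveBLAzer B/G FRET substrate after 2 h at room temperature.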

[15] = molecular target: Beta-2 adrenergic receptor (Homo sapiens) (UniProt P07550); assay: Adrenergic beta2 receptor (ADRB2) small molecule antagonists, cell-based qHTS assay (AID 1963592); further: series mostly up to about 92 µM; nearly all actives have a fitted effect of over 50% in size
In short: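 Assay format: CHO-ADRB2 cells, 18-20hr seeding at 37C/5% CO2, then compound plus 1nM isoproterenol agonist mix for 0.5hr RT. Homogeneous time-resolved fluorescence cAMP detection after 1hr, expressed as 665/615 nm ratio.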

[16] = molecular target: Beta-2 adrenergic receptor (Homo sapiens) (UniProt P07550); assay: Adrenergic beta2 receptor (ADRB2) small molecule agonists, cell-based qHTS assay (AID 1963593);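 further: CHO cells stably overexpressing human ADRB2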
In short: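 CHO cells stably over-expressing ADRB2 were plated overnight at 37C, then dosed with compounds plus a stimulation mix containing 100uM IBMX and 25uM Ro-20-1724 for 0.5hr at room temperature. cAMP was measured by HTRF competition, 1hr.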

[17] = molecular target: D(2) dopamine receptor (Homo sapiens) (UniProt P14416); assay: Dopamine D2 receptor (DRD2) small molecule agonists, cell-based qHTS assay (AID 1963594); further: nearly all actives have a fitted effect of over 35% in size
In short: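 cAMP accumulation in DRD2-HEK293 cells measured by HTRF after 1 h detection; compounds added 10 min before NKH477 (200nM […]) forskolin-analogue stimulation, 30 min at room temperature, with Ro20-1724 present at 0.1 mM final.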

[18] = molecular target: D(2) dopamine receptor (Homo sapiens) (UniProt P14416); assay: Dopamine D2 receptor (DRD2) small molecule antagonists, cell-based qHTS assay (AID 1963595; active means well fitted inhibition curve with a large enough effect in the signal ratio in the repeat runs, with a control signal flat; the % refers to the signal ratio)
In short: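 Antagonist mode in DRD2-HEK293 cells: after compound addition with 0.1 mM Ro20-1724, cells received quinpirole (12 nM) and NKH477 (200 nM) for 30 min at room temperature; HTRF cAMP read after 1 h detection.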

[19] = molecular target: Muscarinic acetylcholine receptor M1 (Homo sapiens) (UniProt P11229); assay: Cholinergic receptor muscarinic 1 (CHRM1) small molecule antagonists, cell-based qHTS assay (AID 1963588); further: nearly all actives have a fitted effect of over 40% in size
In short: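 Compounds were tested at 15 concentrations in three independent runs. Dye-loaded CHRM1-CHO cells were exposed 5 min at room temperature before stimulation by acetylcholine added at 50nM. Intracellular calcium was read kinetically on FDSS for 3 min.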

Measured: Potency

Muscarinic acetylcholine receptor M1 (Homo sapiens), sequence (P11229 whole entry, looked up): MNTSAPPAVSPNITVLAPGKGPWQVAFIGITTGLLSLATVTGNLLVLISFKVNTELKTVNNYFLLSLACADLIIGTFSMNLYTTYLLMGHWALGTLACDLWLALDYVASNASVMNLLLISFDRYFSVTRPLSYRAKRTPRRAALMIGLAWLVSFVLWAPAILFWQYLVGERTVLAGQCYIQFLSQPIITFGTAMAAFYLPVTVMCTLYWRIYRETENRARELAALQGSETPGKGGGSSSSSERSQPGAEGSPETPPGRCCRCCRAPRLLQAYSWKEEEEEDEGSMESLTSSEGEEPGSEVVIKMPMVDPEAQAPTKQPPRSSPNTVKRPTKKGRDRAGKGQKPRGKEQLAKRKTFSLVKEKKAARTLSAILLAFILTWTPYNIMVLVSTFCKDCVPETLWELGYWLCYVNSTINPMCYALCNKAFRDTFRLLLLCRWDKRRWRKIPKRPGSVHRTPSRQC
5-hydroxytryptamine receptor 2A (Homo sapiens), sequence (P28223 whole entry, looked up): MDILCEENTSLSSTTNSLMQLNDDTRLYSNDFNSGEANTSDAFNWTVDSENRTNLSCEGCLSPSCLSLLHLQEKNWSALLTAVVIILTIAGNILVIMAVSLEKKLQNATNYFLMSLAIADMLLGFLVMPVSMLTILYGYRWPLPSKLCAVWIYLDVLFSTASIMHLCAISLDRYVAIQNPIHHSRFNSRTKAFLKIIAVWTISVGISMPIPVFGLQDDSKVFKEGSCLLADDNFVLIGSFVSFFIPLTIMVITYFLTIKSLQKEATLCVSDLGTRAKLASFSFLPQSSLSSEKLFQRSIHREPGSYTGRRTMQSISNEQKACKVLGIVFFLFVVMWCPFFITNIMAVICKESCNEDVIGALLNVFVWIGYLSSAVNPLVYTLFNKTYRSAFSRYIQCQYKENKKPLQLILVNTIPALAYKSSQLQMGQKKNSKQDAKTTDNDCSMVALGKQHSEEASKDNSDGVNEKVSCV
KiSS-1 receptor (Homo sapiens), sequence (Q969F8 whole entry, looked up): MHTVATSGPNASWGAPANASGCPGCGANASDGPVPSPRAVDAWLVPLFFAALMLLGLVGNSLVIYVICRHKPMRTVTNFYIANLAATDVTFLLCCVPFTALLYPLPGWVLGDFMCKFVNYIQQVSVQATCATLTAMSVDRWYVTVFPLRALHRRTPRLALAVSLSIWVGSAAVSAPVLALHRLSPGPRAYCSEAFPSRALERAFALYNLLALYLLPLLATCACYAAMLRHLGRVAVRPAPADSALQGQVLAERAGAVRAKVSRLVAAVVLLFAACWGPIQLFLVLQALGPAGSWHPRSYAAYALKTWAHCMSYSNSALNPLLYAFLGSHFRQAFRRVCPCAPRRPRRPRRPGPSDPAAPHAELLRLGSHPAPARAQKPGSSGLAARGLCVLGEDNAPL
Beta-2 adrenergic receptor (Homo sapiens), sequence (P07550 whole entry, looked up): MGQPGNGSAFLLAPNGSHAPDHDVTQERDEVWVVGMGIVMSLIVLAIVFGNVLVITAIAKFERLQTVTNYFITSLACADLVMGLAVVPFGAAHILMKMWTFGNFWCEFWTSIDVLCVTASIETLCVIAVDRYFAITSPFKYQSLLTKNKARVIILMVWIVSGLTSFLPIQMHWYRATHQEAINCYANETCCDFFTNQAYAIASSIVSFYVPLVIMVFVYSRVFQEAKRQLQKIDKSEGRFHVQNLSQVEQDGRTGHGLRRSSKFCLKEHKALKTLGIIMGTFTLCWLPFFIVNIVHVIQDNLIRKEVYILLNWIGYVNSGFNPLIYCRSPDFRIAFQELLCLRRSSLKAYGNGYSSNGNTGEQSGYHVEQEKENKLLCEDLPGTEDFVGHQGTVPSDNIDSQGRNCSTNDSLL
D(2) dopamine receptor (Homo sapiens), sequence (P14416 whole entry, looked up): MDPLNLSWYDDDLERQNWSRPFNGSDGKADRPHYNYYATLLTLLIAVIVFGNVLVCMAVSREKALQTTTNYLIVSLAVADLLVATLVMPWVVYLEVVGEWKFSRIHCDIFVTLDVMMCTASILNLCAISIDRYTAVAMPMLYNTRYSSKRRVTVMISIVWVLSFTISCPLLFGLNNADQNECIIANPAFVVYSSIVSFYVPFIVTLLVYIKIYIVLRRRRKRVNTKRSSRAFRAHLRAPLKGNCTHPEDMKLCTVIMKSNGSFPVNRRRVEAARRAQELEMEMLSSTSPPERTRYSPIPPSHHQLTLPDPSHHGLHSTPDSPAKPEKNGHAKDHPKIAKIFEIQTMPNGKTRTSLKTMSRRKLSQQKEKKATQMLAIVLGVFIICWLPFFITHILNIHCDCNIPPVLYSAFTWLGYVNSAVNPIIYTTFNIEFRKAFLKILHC
Gonadotropin-releasing hormone receptor (Homo sapiens), sequence (P30968 whole entry, looked up): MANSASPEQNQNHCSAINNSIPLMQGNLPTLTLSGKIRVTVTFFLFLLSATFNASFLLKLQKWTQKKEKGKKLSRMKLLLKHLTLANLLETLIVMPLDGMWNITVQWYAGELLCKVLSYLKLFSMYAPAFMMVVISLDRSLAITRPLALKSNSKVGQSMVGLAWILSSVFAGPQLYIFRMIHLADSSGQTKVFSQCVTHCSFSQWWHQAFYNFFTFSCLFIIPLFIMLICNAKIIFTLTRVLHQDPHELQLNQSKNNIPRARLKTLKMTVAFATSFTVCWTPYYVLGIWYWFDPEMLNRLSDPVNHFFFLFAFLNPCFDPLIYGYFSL

Cc1cc(=O)[nH]o1
inactive: [1] | [2] | [3] | [4] | [5] | [6] | [7] | [8] | [9] | [10] | [11] | [12] | [13] | [14] | [15] | [16] | [17]

O=C(O)C1(c2ccc3c(c2)OC[C@H](Cc2ccc(-c4ccccc4)cc2)[C@H]3O)CCCC1
inactive: [3] | [7] | [17] | [18]
active: [6] 40.8 µM | [8] 32.4 µM | [10] 5.3 µM | [11] 54.9 µM

CSCC[C@H](NC(=O)[C@H](Cc1c[nH]c2ccccc12)NC(=O)CCNC(=O)OC(C)(C)C)C(=O)N[C@@H](CC(=O)O)C(=O)N[C@@H](Cc1ccccc1)C(N)=O
inactive: [10] | [11] | [19] | [12]

CC(=O)N[C@@H](CO)C(=O)N[C@@H](CC(=O)O)C(=O)N[C@@H](CCCCN)C(=O)N1CCC[C@H]1C(=O)O (Ac-SDKP-OH)
inactive: [10] | [11] | [12]

O=[N+]([O-])c1ccccc1Cl
inactive: [10] | [11] | [19] | [12] | [15] | [16] | [18]

CCCCCCCc1ccc(O)cc1
active: [14] 68.6 µM
inactive: [2] | [3] | [7] | [8] | [10] | [11] | [13] | [15] | [16] | [17]

NC(=O)[C@@H]1CSSCCC(=O)N[C@@H](CCCCN=C(N)N)C(=O)NCC(=O)N[C@@H](CC(=O)O)C(=O)N[C@@H](Cc2c[nH]c3ccccc23)C(=O)N2CCC[C@H]2C(=O)N1 ([Mpa][hArg]GDWPC-NH2; disulfide 1-7)
inactive: [10] | [11] | [19] | [12]

Oc1c(Cl)cc(Cl)cc1Cl
inactive: [10] | [19] | [12] | [15] | [17] | [18]

C=CCN1CC[C@]23c4c5ccc(O)c4O[C@H]2C(=O)CC[C@@]3(O)[C@H]1C5
inactive: [2] | [3] | [6] | [8] | [14] | [15] | [16] | [17] | [18]

N#CC(O)c1ccccc1 (configuration not stated)
inactive: [1] | [3] | [6] | [7] | [8] | [10] | [11] | [19] | [12] | [13] | [14] | [15] | [17] | [18]

CCCCC(CC)COC(=O)c1ccccc1C(=O)OCC(CC)CCCC (configuration not stated)
inactive: [1] | [3] | [4] | [5] | [6] | [7] | [15] | [18]

CC(C)(CCl)C(=O)Cl
active: [6] 18.2 µM
inactive: [2] | [3] | [7] | [8] | [9] | [10] | [11] | [19] | [13] | [14] | [15] | [17] | [18]

Cc1ccc(O)cc1C
inactive: [10] | [11] | [19] | [12] | [15] | [17] | [18]

O=C1Nc2ccc(Cl)cc2C(c2ccccc2)=NC1O (configuration not stated)
inactive: [1] | [2] | [8] | [9] | [10] | [11] | [19] | [12] | [13] | [15] | [16] | [17] | [18]

Cc1ccc(-c2c(Cl)nc(C#N)n2S(=O)(=O)N(C)C)cc1
inactive: [1] | [2] | [4] | [5] | [6] | [8] | [10] | [11] | [19] | [12] | [15] | [17] | [18]

CC(C)CC(=O)N[C@H](C(=O)N[C@H](C(=O)N[C@@H](CC(C)C)[C@@H](O)CC(=O)N[C@@H](C)C(=O)N[C@@H](CC(C)C)[C@@H](O)CC(=O)O)C(C)C)C(C)C (Isovaleryl-VV[Sta]A[Sta]-OH)
inactive: [10] | [11] | [19] | [12]

CC(C)C[C@H](NC(=O)CNC(=O)[C@H](Cc1ccc(O)cc1)NC(=O)[C@H](CO)NC(=O)[C@H](Cc1c[nH]c2ccccc12)NC(=O)[C@H](Cc1cnc[nH]1)NC(=O)[C@@H]1CCC(=O)N1)C(=O)N[C@@H](CCCN=C(N)N)C(=O)N1CCC[C@H]1C(=O)NCC(N)=O (stereo in doubt)
inactive: [11] | [19] | [12]

CCCCn1cc[n+](C)c1 (tested in a mixture with another compound)
inactive: [1] | [3] | [6] | [7] | [8] | [19] | [13] | [14] | [15] | [18]

CN1CC[C@]23c4c5ccc(O)c4O[C@H]2[C@@H](O)C=C[C@H]3[C@H]1C5
inactive: [1] | [3] | [10] | [11] | [12] | [13] | [14] | [15] | [16] | [17] | [18]

Cc1ccc2ccccc2c1C
inactive: [10] | [11] | [19] | [12] | [15] | [17]
